Our source for the Potency values is PubChem BioAssay AID1159524 (National Center for Advancing Translational Sciences (NCATS), 2015).

Among all 410,000 compounds or so, about 5,100 (1.2%) were called active. Entries that show only a call come without a potency. Roughly 8% stayed inconclusive and do not appear here. This is one part of a sample in which actives are shown more often than they occur. The call rests on the fitted dose curve; tested in HEK293T cells.
Potency means the concentration at half of the fitted maximal effect.

The assay in a line: High Throughput Screening for Foot and Mouth Disease Virus Antivirals. Further: read-out not given here; nearly all actives have a fitted effect of over 45% in size. Conditions: FMDV antiviral cell-based qHTS; series mostly up to 57.9 µM.
For the compound `O=c1c(NCc2cccs2)nccn1-c1ccccc1`, the Potency result was “inactive”.
With `CC1=Nc2cc(C(=O)N3CCC(C)CC3)ccc2Sc2ccc(Cl)cc21`, the Potency result is “inactive”.
The same measure for `CCCCn1c(N)c(N(CCOC)C(=O)c2cccc(S(=O)(=O)N(C)c3ccccc3)c2)c(=O)[nH]c1=O`: “inactive”.
As to `COc1ccc(-c2ccc(OC(=O)NC3CCS(=O)(=O)C3)cc2)cc1` (centres undefined), the Potency result is “inactive”.
In the case of `CC1CCN(S(=O)(=O)c2ccc3c(ccn3CCC(=O)NCc3ccc(N(C)C)cc3)c2)CC1`, the Potency entry is “inactive”.
Turning to `COc1ccc(Nc2cc(C(=O)NCCCN(C)c3ccccc3)c3ccccc3n2)c(OC)c1`, the Potency result is “inactive”.
Take `CCC1(C2CCN(C(=O)c3cccc(F)c3F)CC2)NC(=O)N(CCc2scnc2C)C1=O` (centres undefined): the Potency result was “inactive”.
In the case of `CCOC(=O)c1cc2c(=O)n3ccccc3nc2n(Cc2ccco2)c1=NC(=O)c1ccc(F)cc1`, the Potency entry is “inactive”.
For `CCCCCn1c(SCCC(C)C)nc2c1c(=O)[nH]c(=O)n2C`, the Potency is 39.8 µM (active).
For the compound `Cc1ccc(NC(=O)c2cnc(SCC(=O)NCC3CCCO3)n(C)c2=O)cc1` (centres undefined), the Potency is 25.1 µM (active).
With `O=C(O)c1ccc(N/N=C/c2ccc3ncccc3c2)cc1`, the Potency was 2.82 µM (active).
The same measure for `NC(=O)c1sc(-c2ccsc2)cc1N`: “inactive”; for `CN(C)C(=O)c1ccc(-c2cncnc2Nc2ccccc2)cc1`: “inactive”; for `COc1ccc2c(CN3CCN(S(=O)(=O)c4cccs4)CC3)cc(=O)oc2c1`: 39.8 µM (active).
Consider `Cc1[nH]c2ccccc2c1/C=C(/C#N)C(=O)NC(C)C`, for which the Potency result is “inactive”.
The same measure for `C#CCN(C[C@@H]1[C@@H](OC(=O)NC2CC2)[C@@H](OC(=O)NC2CC2)Cn2c(=O)ccc(=O)n21)S(=O)(=O)c1ccc(C)cc1`: 20 µM (active).
With `Cc1ccc2cc(CCNC(=O)c3c(-c4ccccc4Cl)noc3C)c(=O)[nH]c2c1`, the Potency entry is “inactive”.
Turning to `CC1C(O)CC2C(C(=O)O)=CO[C@@H](O[C@H]3OC(CO)C(O)C(O)C3O)C21` (some centres undefined), the Potency result was “inactive”.
Take `O=C(OCC(=O)N1CCN(C(=O)c2ccco2)CC1)c1ccc(Cl)c(Cl)c1`: the Potency entry was “inactive”.
The same measure for `O=C1NC(CC(=O)N2CCC(n3c(C4CCC4)nc4cccnc43)CC2)c2ccccc21` (centres undefined): “inactive”; for `O=C(O)C(O)[C@@](O)(Cc1ccc(O)cc1)C(=O)O` (some centres undefined): “inactive”.
For the compound `O=C(O)CCn1cc(/C=C/C(=O)c2ccc(Cl)cc2)c(-c2cccc(Br)c2)n1`, the Potency was 25.1 µM (active).
On to `CC1OC(OCC2OC(Oc3c(-c4ccc(O)c(O)c4)oc4cc(O)cc(O)c4c3=O)C(O)C(O)C2O)[C@@H](O)C(O)C1O` (some centres undefined), for which the Potency entry was “inactive”.
The value for `O=C(OCC(=O)N1CCN(C(=O)c2ccco2)CC1)c1c(Cl)cccc1Cl` was “inactive”.
For the compound `COc1ccc(-c2cc(-c3ccccc3)nc3c2COc2ccc(Cl)cc2-3)cc1`, the Potency result was “inactive”.
The value for `CC(C)(CNC(=O)c1ccc(Cl)c(S(=O)(=O)N2CCc3ccccc3C2)c1)N1CCOCC1` was 12.6 µM (active); that for `O=C(C(=O)N1CCOc2ccc(CN3CCN(Cc4ccccn4)CC3)cc2C1)c1ccccc1` was “inactive”; that for `N[C@H](C(=O)O)c1ccc(C(=O)O)c(O)c1` was “inactive”.
For `CCOc1ccc(NC(=O)c2cn(C3CCCCC3)c(=O)c3c2c2ccccc2n3C)cc1`, the Potency entry was “inactive”.
Take `CCOC(=O)C(=Cc1ccccc1OC)C(=O)OCC`: the Potency is 28.2 µM (active).
Regarding `Cc1ccc(NC(=O)COc2coc(CN3CCc4ccccc4C3)cc2=O)cc1Cl`, the Potency result was “inactive”.
In the case of `CSc1nnc(NC(=O)c2nc(S(=O)(=O)Cc3ccc(C)cc3)ncc2Cl)s1`, the Potency was 12.6 µM (active).
The value for `O=c1c(-c2ccc(F)cc2)nc2cncnc2n1-c1ccccc1` was “inactive”; that for `CCCS(=O)(=O)NCc1c(C)ncc2c1CCN(C(=O)c1ccc(F)c(F)c1)C2` was “inactive”; that for `Cc1ccc(-c2cc(C(=O)N/N=C/C=C/c3ccco3)c3ccccc3n2)cc1C` was 1.58 µM (active).
The same measure for `COc1cc(/C=C/C(=O)N2CCc3ccccc3C2)cc(OC)c1OC`: “inactive”; for `O=C(Nc1cccc(NC(=O)N2CCN(c3ccccc3)CC2)c1)N1CCN(c2ccccc2)CC1`: 25.1 µM (active); for `O=C(NCCc1ccc(F)cc1)c1ccc(S(=O)(=O)N2CCCCC2)cc1`: “inactive”.
In the case of `Cc1cc(-c2ccnc(-n3ncc(C(=O)NC(C)(C)CO)c3C3CC3)n2)c(C)s1`, the Potency result was “inactive”.
`O=C(CCc1nc(CN2CCN(S(=O)(=O)c3ccc(Br)cc3)CC2)no1)N1CCCCC1`: the Potency entry was “inactive”.
With `CC1(C(=O)NS(=O)(=O)c2ccccc2)CCN1C(=O)C/C=C/c1ccccc1` (centres undefined), the Potency result is “inactive”.
With `CCOc1ccccc1N(CC)C(=O)Nc1cn(C)c(=O)c2ccccc12`, the Potency entry was “inactive”.
Regarding `O=C(Nc1cccc(F)c1)N1CC2(CCN(C(=O)c3cnccn3)CC2)C1`, the Potency result is “inactive”.
As to `Cc1cccc(NC(=O)N2CCC(CN3CCc4ccccc4C3)CC2)c1C`, the Potency entry was “inactive”.
For `CC1=C(/C=C/C(C)=C/C=C/C(C)=C/C=C/C=C(C)/C=C/C=C(C)/C=C/C2=C(C)CCCC2(C)C)C(C)(C)CCC1`, the Potency is 5.01 µM (active).
For `COc1ccc(-n2c(=O)c(C)nc3cnc(N4CCOCC4)nc32)cc1`, the Potency result was “inactive”.
With `O=C(COC(=O)C1(c2ccc(F)cc2)CCCC1)N1CCNC1=O`, the Potency entry is “inactive”.
Consider `O=C(COc1ccc(S(=O)(=O)N2CCCC2)cc1[N+](=O)[O-])N1CCCCC1`, for which the Potency result was “inactive”.
As to `COCC(=O)Nc1cc(C(=O)N2CCCC(c3ccccc3)CC2)c2c(c1)nc(-c1ccncc1)n2C` (centres undefined), the Potency entry was “inactive”.
As to `CCn1ccnc1C[C@@H]1COc2ccccc2O1`, the Potency entry was “inactive”.
`CC1(C)C=CC(=O)[C@]2(C)C1CC(=O)[C@]1(C)C2CC[C@@]2(C)C(c3ccoc3)OC(=O)C3OC321` (some centres undefined): the Potency result was “inactive”.
The value for `COc1ccc(-c2nc3cnc(OC)nc3n(Cc3ccc(F)cc3)c2=O)cc1` was “inactive”; that for `O=C(COC(=O)c1n[nH]c2ccccc12)Nc1ccccc1Br` was “inactive”; that for `O=c1ccc2c(-c3ccccc3S(=O)(=O)O)c3ccc(O)c(O)c3oc-2c1O` was 7.08 µM (active).
As for `CC(=O)c1c(C)[nH]c(C(=O)Nc2cc(S(=O)(=O)N(C)C)ccc2C)c1C`, the Potency entry is “inactive”.
The value for `Cc1ccc(NC(=O)c2ccc(CN3CC(=O)N4CCCCC4C3=O)cc2)c(Cl)c1` (centres undefined) was “inactive”; that for `COc1cccc(N2CCN(C(=O)CCCCCn3c(=O)[nH]c4ccccc4c3=O)CC2)c1` was “inactive”.
Take `CCOc1cc(/C=C(/C#N)c2ccc(Cl)cc2)cc(Cl)c1OCC(=O)O`: the Potency was 8.91 µM (active).
The value for `CCN(Cc1ccncc1)C(=O)[C@@H](CO)c1ccccc1` was “inactive”.
Regarding `Cc1ccc(C(=O)N/C(=C\c2ccco2)C(=O)NC2CCS(=O)(=O)C2)cc1` (centres undefined), the Potency entry was “inactive”.
On to `CC(=CCOc1ccc2ccc(=O)oc2c1)C1=CC(=O)C(C)(C)O1`, for which the Potency was 28.2 µM (active).
As to `CN(CC(=O)Nc1cccc(C(F)(F)F)c1)S(=O)(=O)c1cccs1`, the Potency entry is “inactive”.
As to `CCOc1ccc(NC(=O)C2CCCN(C(=O)Nc3ccccc3)C2)cc1` (centres undefined), the Potency result is “inactive”.
For `O=C(Nc1ccc(F)cc1)C1CCCN(S(=O)(=O)c2ccc(-n3cnnn3)cc2)C1` (centres undefined), the Potency result was “inactive”.
As for `CCOC(=O)c1c(C(C#N)C#N)cc(C)nc1C`, the Potency entry is “inactive”.
`COc1ccc(S(=O)(=O)NCC(c2ccc(N(C)C)cc2)N2CCCC2)cc1` (centres undefined): the Potency entry is “inactive”.
For `COc1ccc(CC(=O)Nc2nc(-c3ccc(F)c(F)c3)cs2)cc1OC`, the Potency is 17.8 µM (active).
In the case of `CC1Cc2cc(S(=O)(=O)CCC(=O)NCc3ccc(Cl)cc3)ccc2N1C(=O)C1CC1` (centres undefined), the Potency entry was “inactive”.
With `COc1ccc(-c2cc(-c3ccc(F)cc3)nc3c2COc2ccccc2-3)cc1`, the Potency entry was “inactive”.
As for `O=C(COC(=O)CNC(=O)C1CCCCC1)NCc1ccccc1`, the Potency entry was “inactive”.
Regarding `COc1cc(C(=O)N2CCC(c3ccncc3)CC2)cc(OC)c1OC`, the Potency result is “inactive”.
The value for `COc1ccc(-c2nn(C)c(=O)c3ccccc23)cc1NC(=O)COc1ccccc1` was 17.8 µM (active); that for `CCc1noc(C)c1C(=O)NCCN1Cc2cc(OC)ccc2OC(CC)C1` (centres undefined) was “inactive”; that for `CCNC(=O)Cn1nc(C)n2c(cc3c(OC)cccc32)c1=O` was “inactive”.
For the compound `Cc1ccc(S(=O)(=O)N2CCC(C(=O)Nc3cc(C)ccc3C)CC2)cc1`, the Potency entry is “inactive”.
In the case of `COc1cccc(-n2c(=O)c3c(C)c(C(=O)N(C)C)sc3n(Cc3cccc(C)c3)c2=O)c1`, the Potency entry is “inactive”.
The value for `Clc1cc(NC2CCCCC2)ncn1` was “inactive”.
On to `N#CC(C#N)=Cc1cc(O)c(O)c([N+](=O)[O-])c1`, for which the Potency entry is “inactive”.
`O=C(c1cccc(Cl)c1)N1CCN(CCc2ccncc2)CC1`: the Potency result was “inactive”.
Consider `Cc1nc2cnc(N3CCNCC3)nc2n(CCc2ccccc2)c1=O`, for which the Potency entry is “inactive”.
Regarding `Cc1sc2ncnc(SCC(=O)Nc3ccc(CN4CCCC4)cc3)c2c1C`, the Potency result is “inactive”.
In the case of `Cc1ccc(OCCCC(=O)N2CCOCC2)c(C)c1`, the Potency entry is “inactive”.
Consider `CC(C)[C@H](CO)Nc1nc(Nc2cc(N)cc(Cl)c2)c2ncn(C(C)C)c2n1`, for which the Potency result was “inactive”.
The same measure for `CCc1ccc(NC(=O)c2cnc3c(-c4ccccc4)c(C)nn3c2C)cc1`: “inactive”; for `Cc1sc2ncnc(SCC(=O)NC3CCS(=O)(=O)C3)c2c1C` (centres undefined): “inactive”; for `CCc1cc2c(SCC(=O)Nc3ncc(Cl)c(C)c3Cl)ncnc2s1`: “inactive”.
Regarding `COC(C)C(C(=O)OCC1=CCN2CC[C@H](O)[C@@H]12)C(C)C` (some centres undefined), the Potency result is “inactive”.
Take `c1ccc2c(c1)C(=NC1CCCCC1)NC2=NC1CCCCC1`: the Potency is 15.8 µM (active).
With `COc1ccc(CC(=O)Nc2ccc(-c3nc4ccccc4s3)c(C)c2)cc1`, the Potency entry was “inactive”.
For the compound `O=C(CC(O)(C(F)(F)F)C(F)(F)F)Nc1ccc(Cl)c(Cl)c1`, the Potency was 8.91 µM (active).
Consider `CCOC(=O)Cc1ccc(NC(=O)Nc2c[nH]c(=O)[nH]c2=O)cc1`, for which the Potency result is “inactive”.
The same measure for `COc1ccc(Oc2ncc3nc(-c4ccc(F)cc4)c(=O)n(C)c3n2)cc1`: “inactive”.
Turning to `COc1ccc(CNC(=O)/C(C#N)=C/c2cccc(OC)c2OC)cc1`, the Potency is 22.4 µM (active).
On to `COc1ccc(-n2c(CNC(=O)c3cc(C(F)(F)F)ccc3Cl)nnc2SC)cc1`, for which the Potency entry was “inactive”.
In the case of `OC(COc1ccc(CN2CCSCC2)cc1)CN1CCCCC1` (centres undefined), the Potency entry was “inactive”.
On to `CC(C)(O)CCC(O)[C@@](C)(O)C1CC[C@]2(O)C3=CC(=O)C4CC(O)C(O)C[C@]4(C)C3CC[C@]12C` (some centres undefined), for which the Potency result is “inactive”.
Turning to `CC(=O)N1CCN(Cc2cc(=O)oc3cc(C)ccc23)CC1`, the Potency result is “inactive”.
As for `O=C(Nc1ccccc1Cl)N1CCC(CN2CCCCC2)CC1`, the Potency entry is “inactive”.
Turning to `O=C(O)c1ccc2c(c1)C(=O)N(c1ccc(/C=C/C(=O)c3ccccc3)cc1)C2=O`, the Potency was 14.1 µM (active).
